Source: PubChem BioAssay (The Scripps Research Institute Molecular Screening Center)
CHO-K1 Ca antag = counter-screen for M1 antagonists: effect in parental CHO-K1 cells | ATP-induced calcium, Fluo-8 fluorescence | inhibition, % at 3 µM | hit rate 0.6% among 360,000;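 active = inhibition above a per-plate cutoff, the plate's mean sample inhibition plus 3 SD, cut at about 24% in these data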;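 also: 0% = DMSO plus EC80 ATP and 100% = DMSO alone without ATP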
CHO-K1 Ca ag = counter-screen for M1 agonists: effect in parental CHO-K1 cells; hit rate 0.48% among 360,000; activation, % at 3 µM; Fluo-8 calcium fluorescence; scaled to maximal ATP response, vehicle zero; in the data active = activation above about 15%;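 also: untransfected CHO-K1 host cells lacking M1 receptor as counterscreen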
M1 ag = human M1 muscarinic receptor agonists, primary screen, Fluo-8 calcium fluorescence, CHO-K1 cells, HTS; Muscarinic acetylcholine receptor M1 (Homo sapiens), P11229; CHO-K1 hM1, agonist mode; 0% DMSO, 100% acetylcholine EC100; activation, % at 3 µM; hit rate 0.33% among 360,000; AID 588814, 2011;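 active = activation above the run's mean compound activation plus 3 SD, cut at about 16% in these data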;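 also: peak over basal fluorescence ratio within a 140 s kinetic read after compound addition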
Target sequence (P11229 whole entry, looked up): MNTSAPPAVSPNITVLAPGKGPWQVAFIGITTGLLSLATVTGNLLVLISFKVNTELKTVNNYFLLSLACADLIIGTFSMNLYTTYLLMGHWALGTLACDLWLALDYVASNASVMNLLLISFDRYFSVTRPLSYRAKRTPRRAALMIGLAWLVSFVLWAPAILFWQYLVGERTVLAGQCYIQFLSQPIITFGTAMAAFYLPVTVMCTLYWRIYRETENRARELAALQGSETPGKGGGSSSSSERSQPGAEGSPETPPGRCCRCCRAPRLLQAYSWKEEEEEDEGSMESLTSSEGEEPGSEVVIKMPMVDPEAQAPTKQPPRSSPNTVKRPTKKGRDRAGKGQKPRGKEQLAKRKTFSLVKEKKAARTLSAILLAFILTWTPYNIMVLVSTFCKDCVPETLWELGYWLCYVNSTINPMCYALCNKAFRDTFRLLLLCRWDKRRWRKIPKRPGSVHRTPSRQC
M1 antag = human M1 muscarinic receptor antagonists, primary screen, CHO-K1 cells, Fluo-8 calcium fluorescence, 1536-well | Muscarinic acetylcholine receptor M1 (Homo sapiens), P11229 | CHO-K1 hM1, ACh EC80 antagonist | inhibition, % at 3 µM | hit rate 1.3% among 360,000 | AID 588852, 2011;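 active = percent inhibition above its own plate's cutoff, namely the mean of that plate's compound wells plus 3 SD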;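 also: peak over basal fluorescence ratio during 140 s after agonist addition; 0% = ACh EC80 plus DMSO and 100% = DMSO alone without agonist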
CHO-K1 Ca PAM = nonselective calcium activators in parental CHO-K1 cells, primary screen, counter-screen for M1 PAM project, cell-based, Fluo-8 calcium fluorescence, full deck, 1536-well. ATP EC20; 0% at ATP EC20, 100% at ATP max. activation, % at 3 µM. hit rate 0.02% among 360,000. AID 602247, 2012;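 active = activation above the run cutoff, the mean activation of all test compounds plus 3 SD, cut at about 40% in these data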;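 also: peak over basal fluorescence ratio in a 140 s read after ATP addition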
CHRM1 PAM = human M1 muscarinic receptor positive allosteric modulators, primary screen, CHO-K1 cells, Fluo-8 calcium fluorescence, 1536-well | hit rate 0.088% among 360,000 | Muscarinic acetylcholine receptor M1 (Homo sapiens), P11229 | activation, % at 3 µM | CHO-K1 hM1, ACh EC20; 0% = ACh EC20, 100% = maximal ACh; in the data active = activation above about 19%, passing the limit was not always enough
Active calls of the source: *; / = not tested or not shown. Most compounds without a hit are left out; they make up all but 2.3% or so of the library.

SMILES	CHO-K1 Ca antag	CHO-K1 Ca ag	M1 ag	M1 antag	CHO-K1 Ca PAM	CHRM1 PAM
CCOc1ccc(NS(=O)(=O)c2cc3c(cc2C)N(C)CCO3)cc1	13.4	7.3	-0.7	23.9	13.7	-15.9
CN(C(=O)c1cccc(NC(=O)Cc2ccc(NC(=O)C3CCN(C(=O)C4CCCC4)CC3)cc2)c1)C1CCCC1	-29.4	-0.4	1.6	-18.2	10.5	16.3
Cc1nc2ccc(S(=O)(=O)Nc3cccc(-c4nc5cccnc5s4)c3)cc2s1	30.0*	5.5	3.0	23.7	-8.5	-16.4
Cc1csc(NC(=O)c2ccc(Cn3nc(C)c(Br)c3C)o2)n1	14.1	17.2*	-2.0	13.8	3.6	-9.9
C[C@H](CO)N1C[C@H](C)[C@@H](CN(C)Cc2ccc(Oc3ccccc3)cc2)Oc2c(NC(=O)c3ccncc3)cccc2C1=O	-31.9	0.8	-9.3	-3.9	46.0*	-0.3
CCc1nc2c(OCC(=O)C(C)(C)C)cccn2c1N(C)C(=O)c1cccs1	-6.2	0.0	-3.9	-22.7	9.8	19.7
CCOc1ccccc1NC(=S)NCC1CCCO1 (stereo not drawn)	-5.1	3.6	-5.8	-2.4	17.9	2.5
O=C(CCCCCn1c(=S)[nH]c2ccc(N3CCOCC3)cc2c1=O)NC1CCN(Cc2ccccc2)CC1	3.9	0.2	-8.8	50.1*	-7.7	-25.9
O=C1c2ccccc2C(c2nnnn2-c2ccc3c(c2)OCCO3)N1C1CC1 (stereo not drawn)	-17.9	0.2	/	/	6.3	/
C=CC[C@@H](CC(=O)N[C@H](CO)Cc1ccccc1)C(=O)NC[C@H](OC(=O)[C@@H](CC=C)Cc1ccc(F)cc1)c1ccccc1	-4.1	3.9	-3.6	34.3*	1.5	-18.6
COc1ccccc1C#Cc1cnc2c(c1)C(=O)N([C@H](C)CO)C[C@@H](C)[C@@H](CN(C)C(=O)c1ccc3c(c1)OCO3)O2	-1.6	0.4	-3.0	-1.9	7.0	-0.7
COc1cc2[nH]c3c(N4CCN(c5ccc(Cl)cc5)CC4)ncnc3c2cc1OC	2.3	0.9	-3.4	-5.8	3.0	3.4
CCOC(=O)CN(C(=O)CNC(=O)c1ccco1)C(C(=O)NC1CCCCC1)c1cccs1 (stereo not drawn)	-13.5	2.5	-0.9	-0.6	16.2	2.4
Cc1c(C(=O)NCc2ccccc2C(F)(F)F)sc(=O)n1Cc1ccc(F)cc1	3.0	2.5	-4.2	0.4	1.0	-7.2
Cc1cc(N2O[C@H]3C=C[C@@H]2C3)no1	-9.8	0.6	-1.8	-3.0	9.7	2.1
CC1(C)CC(=O)C=C(Nc2ccc(O)c(C(=O)O)c2)C1	14.2	-0.4	2.2	-37.9	5.7	29.6*
CC(=O)c1cccc(NC(=O)COc2ccccc2)c1	31.9*	-0.1	1.3	4.4	-7.9	10.1
Cc1cc(C)cc(OCC(=O)Nc2ccc(N3CCCC3)cc2)c1	-10.2	-0.5	-12.1	56.5*	0.2	-35.7
CCCCn1nnnc1C(c1cccc2ccccc12)N1CCN(C/C=C/c2ccccc2)CC1 (stereo not drawn)	13.7	1.2	-4.8	95.4*	0.5	-25.1
COc1cc(OC)cc(-c2c(Sc3ccccc3)c3cc(-c4ccc(SC)cc4)ccc3n2C)c1	-4.7	1.0	/	/	11.4	/
Cc1cc(NC(=O)COc2ccc(Cl)cc2Cl)n(-c2ccccc2)n1	10.3	0.6	-3.3	0.3	-2.7	-1.4
CCc1nnc(NC(=O)C2CC(=O)N(c3ccc(C)cc3)C2)s1 (stereo not drawn)	24.2*	-0.5	-2.0	5.0	3.0	5.8
Cc1[nH]nc2c1/C(=N\O)CC(C)(C)C2	-12.8	0.6	-4.5	-12.6	20.7	5.9
COc1ccccc1NC(=O)C(C)N(C)Cc1ccc(Cl)s1 (stereo not drawn)	-15.9	0.1	-4.3	-7.7	48.0*	4.5
CC[C@@H](C)[C@@H](C(=O)N1CCN(C(=O)OC(C)(C)C)CC1)n1cc(CCCCNC(=O)OC(C)(C)C)nn1	20.0	14.7	-1.1	36.4*	-10.2	-23.6
SMILES	CHO-K1 Ca antag	CHO-K1 Ca ag	M1 ag	M1 antag	CHO-K1 Ca PAM	CHRM1 PAM
CC(=O)Nc1ccc(NC(=O)COC(=O)c2c3c(nc4ccccc24)CCN(Cc2ccccc2)C3)cc1	4.6	5.6	3.2	45.1*	-9.1	-22.5
O=[N+]([O-])c1ccc(-n2nncc2-c2ccc(Cl)cc2)cc1	-20.3	0.1	-7.4	-1.2	3.5	5.5
CC[n+]1c(-c2ccc(C)cc2)csc1Nc1c(C)n(C)n(-c2ccccc2)c1=O	-1.1	1.8	-8.0	35.2*	9.9	-25.8
O=C(Nc1cccnc1)c1cn(-c2ccccc2)nc1-c1cccs1	-5.4	4.9	-1.4	5.6	5.5	-9.4
COc1cccc(NC(=O)Nc2nc(SC(C)(C)C)ns2)c1	24.3*	18.8*	6.0	37.0*	-6.6	-14.8
Cn1c(=O)c2cc(NC(=O)NCc3ccc(Cl)cc3Cl)ccc2n1Cc1ccccc1	18.4	-0.2	-6.5	-0.4	-10.2	2.5
CCCCC[C@@H](C)N1C[C@H](COCc2ccccc2)Oc2cc(N3CCC[C@@H]3COC)ccc2S1(=O)=O	-25.8	1.2	/	/	15.6	/
CC(CN1CCCCC1)OC(=O)C1c2ccccc2Oc2ccccc21 (stereo not drawn)	-3.7	0.4	-3.5	86.8*	4.7	-20.8
CC1CCN(C2=C(NS(=O)(=O)c3ccc(Cl)cc3)C(=O)c3ccccc3C2=O)CC1	-5.8	-0.1	-9.0	-3.1	20.8	3.8
CC(O)c1nc2ccccc2n1C/C=C/c1ccccc1 (stereo not drawn)	5.1	5.0	-1.5	-3.4	14.3	9.8
O=Nc1c(O)n(Cc2ccc(Cl)cc2)c2ccccc12	-5.2	0.0	18.4*	-15.8	5.3	21.8*
COc1ccc(C(=O)Nc2nc3ccccc3s2)c(OC)c1	1.4	1.1	-6.1	-6.7	-4.8	-2.3
COc1cccc(N2CCN(CC(=O)Nc3ccccc3C(=O)NCc3ccccc3)CC2)c1	4.1	7.2	-0.8	34.3*	6.1	-11.0
COc1ccc(N/N=C(\C#N)C(=N)N2CCCCC2)cc1	-3.5	0.2	-3.2	-8.6	12.7	4.1
CCc1nc2ccc(C(=O)N3CCCCC3)cn2c1N(C)CCCc1ccccc1	-7.9	0.7	-8.1	68.7*	4.8	-25.4
S=C(NCC1CCCO1)Nc1cc(Cl)c(Cl)cc1Cl (stereo not drawn)	-16.7	2.4	-3.3	1.9	1.5	-1.6
CCOC(=O)C1CCCN(C(=O)c2cc(C)n(C(C)(C)C)n2)CC1 (stereo not drawn)	-16.5	1.3	-3.2	-13.3	11.3	5.6
Cc1c(C(=O)N2CCCC(C)(C(=O)NS(=O)(=O)C3CC3)C2)oc2ccccc12 (stereo not drawn)	0.5	0.8	-0.5	-12.1	4.9	12.9
